From PubChem
In the library only some 19% were active in any assay of this set; here they are far more common.
DT40 TDP1 CPT: qHTS for Inhibitors of human tyrosyl-DNA phosphodiesterase 1 (TDP1): qHTS in cells in presence of CPT; 420,000 tested, 12% active; chicken DT40 Tdp1-/-;hTDP1 cells + 20 nM CPT, ATP luminescence, 48 h; Potency, µM (doses to about 46.2 µM), for the others: at the highest dose activity change, negative = growth inhibition, hits mostly inhibitors; AID 686979, 2013; also: potency is read from the fitted curve at half-maximal effect; % is scaled to controls: 0 for no effect and ±100 for the full control effect; nearly all actives have a fitted effect of over 55% in size
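Chicken DT40 Tdp1-/- cells complemented with human TDP1, 400 cells/well, exposed to compounds plus 20 nM camptothecin for at least 48 h at 37 C; viability read as ATP content by CellTiter-Glo luminescence.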
DT40 TDP1 no CPT: qHTS for Inhibitors of human tyrosyl-DNA phosphodiesterase 1 (TDP1): qHTS in cells in absence of CPT; Potency, µM (series often up to 46.2 µM), for inactives: top-dose activity change, negative = growth inhibition, hits mostly inhibitors; AID 686978, 2013; 420,000 tested, 15% active; DT40 Tdp1-/- hTDP1 cells, no CPT, ATP luminescence, 48 h; also: potency is read from the fitted curve at half-maximal effect; % is scaled to controls: 0 for no effect and ±100 for the full control effect; nearly all actives have a fitted effect of over 55% in size
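Compound effects on proliferation are scored in DT40 Tdp1-/-;hTDP1 cells in the absence of CPT. ATP levels (CellTiter-Glo luminescence) are recorded after a ≥48 hr, 37 °C incubation.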
IL1B secr inh: qHTS for Inhibitors of Inflammasome Signaling: IL-1-beta AlphaLISA Primary Screen | THP-1 LPS/ATP IL-1B secretion, AlphaLISA, 16 h; stronger effect = lower value | AID 743279, 2014 | 360,000 tested, 4.7% active | activity change, % at 57.5 µM; in the data active = activity change below about -50%; inconclusive = mostly about -30% to -49%; also: % is scaled to controls: 0 for no effect and ±100 for the full control effect
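Secreted IL-1B measured by AlphaLISA bead assay after 16 h compound exposure of THP-1 cells; compounds (final up to 57.5 uM) added 1 h before LPS (250 ng/mL) and ATP (1.25 mM) stimulation; lower signal means less secretion.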
SW480 rereplic: A quantitative high throughput screen for small molecules that induce DNA re-replication in SW480 colon adenocarcinoma cells; 340,000 tested, 1.8% active; AID 624297, 2012; Potency, µM (doses to about 46.1 µM), for the others: at the top dose re-replication activation, usual class: activators; SW480 DNA re-replication, Hoechst DNA content imaging, 48 h; also: potency is read from the fitted curve at half-maximal effect; % of control where 0% means no effect; nearly all actives have a fitted effect of over 55% in size
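Readout is total intensity of Hoechst-stained nuclei, excited at 405 nm and collected at 500-530 nm. Compound treatment lasted 48 hr at 37 C in 5% CO2 before staining.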
MCF10A rereplic: A quantitative high throughput screen for small molecules that induce DNA re-replication in MCF 10a normal breast cells; MCF 10A DNA re-replication, Hoechst nuclear intensity, 48 h; Potency, µM (top dose mostly 46.1 µM), for inactives: at the highest dose activity, positive = re-replication, usual class: activators; 350,000 tested, 2.9% active; also: potency is read from the fitted curve at half-maximal effect; % of control where 0% means no effect; nearly all actives have a fitted effect of over 50% in size
Chronic BCR inh: qHTS Assay to Find Inhibitors of Chronic Active B-Cell Receptor Signaling | AID 493014, 2011 | Potency, µM (highest dose often 46.1 µM), for inactives: at the top dose activity change, negative = inhibition, actives largely listed as inhibitors | ABC-DLBCL IkBa-CBG/CBR reporter, luminescence ratio, 4 h | 340,000 tested, 0.05% active; active = well fitted inhibition curve with a large enough effect in the signal ratio, with a control signal flat, not every such curve was filed as active; inconclusive = small, poorly fitted or top-dose-only effect, or effect the other way, or a change in a side signal; the % refers to the signal ratio;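 also: potency is read from the fitted curve at half-maximal effect; plate controls were basal doxycycline-induced cells for no effect and cells given 10 µM MG132 for full effect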
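TMD8 ABC-DLBCL cells carrying doxycycline-inducible green luciferase fused to IkappaBalpha plus unfused red luciferase were exposed to compounds (up to 46 uM) for 4 hrs at 37C. Activity came from the overlap-corrected green/red luminescence ratio.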
Active calls of the source: *; ? = inconclusive; nt = no result shown. Unless noted, calls follow the shape of the dose curve; as a rule, active = well fitted curve in the direction sought with a large enough effect; inconclusive = small, poorly fitted or top-dose-only effect, or another doubt; inactive = no such curve, though single readings can be large; an effect the other way counts as inactive or inconclusive.

SMILES	DT40 TDP1 CPT	DT40 TDP1 no CPT	IL1B secr inh	SW480 rereplic	MCF10A rereplic	Chronic BCR inh
COc1ccc(C2/C=C\CN(C(=O)CC(C)(C)C)CC(=O)N2Cc2ccc(F)cc2)cc1 (centres undefined)	?	?	7	-3%	17%	-7%
CCCCC(=O)N1CCCC(c2nc(-c3cccc(OC)c3)no2)C1 (centres undefined)	?	15µM*	-2	-3%	-2%	?
COc1cc(C(=O)Oc2cccc(C=O)c2)cc(OC)c1OC	26µM*	?	20	16µM*	2%	-9%
O=c1[nH]c2ccc(NCc3ccccc3F)cc2[nH]1	3%	-6%	nt	nt	nt	nt
CCN(CC)C(=O)Nc1ccc(OCC(O)CNC(C)(C)C)c(C(C)=O)c1 (centres undefined)	2%	-10%	nt	nt	nt	nt
CC(=O)c1ccc(NC(=O)CCc2c(C)nn(-c3ccc4nnc(C)n4n3)c2C)cc1	1%	-13%	nt	nt	nt	nt
CCOC(=O)c1c(C)[nH]c(C(=O)N(C)CC(=O)Nc2ccc(OCC)c(OCC)c2)c1C	-17%	?	-7	nt	nt	nt
CC(=O)Nc1ccc(C=NNC(=O)CCCC(=O)NN=Cc2ccc(NC(C)=O)cc2)cc1	-1%	-4%	12	-1%	-3%	nt
CC(C)c1ccc(-c2c(C#N)c(N)nc(SCC(=O)N3CCCCC3)c2C#N)cc1	9.2µM*	?	48	?	7.3µM*	16%
COC(=O)CC(NC(=O)CN1CCN(c2ccc(F)cc2)CC1)c1cccc(F)c1 (centres undefined)	26%	0%	22	-7%	8%	2%
CCCCCCCCn1c(=O)c(C(=O)OCC)c(O)c2ccccc21	?	?	14	-1%	?	12%
CCn1c(=N)c(C(=O)NC2CCCC2)cc2c(=O)n3cc(C)ccc3nc21	-6%	1%	nt	nt	nt	nt
COc1cccc2sc3cc(C#Cc4ccccn4)ccc3c(=O)c12	18µM*	16µM*	?	-1%	0%	?
COc1cc2c(NC3CCN(C)CC3)nc(N3CCCN(C)CC3)nc2cc1OCc1ccccc1	2.8µM*	2.8µM*	nt	nt	nt	nt
Cc1ccccc1Cn1c(CN2CCC(C(=O)NCCN(C)C)CC2)cc2ccccc21	3.3µM*	4.1µM*	nt	nt	nt	?
CC(=O)Nc1ccc(S(=O)(=O)NCC(=O)OCC(=O)NCCc2ccccc2)cc1	21%	0%	-8	nt	nt	nt
Cc1cccc(C(=O)N2CCC(c3nc(-c4ccc(S(=O)(=O)N5CCOCC5)cc4)no3)CC2)c1	16µM*	21µM*	-53*	3%	4%	-18%
CCOC(=O)c1ccc(S(=O)(=O)N2CCN(C(=O)C3CSC4(C)CCC(=O)N34)CC2)cc1 (centres undefined)	-28%	?	-16	3%	15%	-1%
NC(Cc1ccc(Cl)cc1)c1csc(Nc2ccc(C(F)(F)F)cn2)n1 (centres undefined)	9.2µM*	9.2µM*	-67*	nt	nt	nt
Nc1ncnc(N2CCOCC2)c1N	21%	-4%	13	21µM*	1%	5%
O=C(CSc1nc(-c2cccc(F)c2)[nH]c1-c1ccccc1)Nc1ccc2c(c1)OCCO2	15µM*	12µM*	nt	nt	nt	nt
CCN(CC)C(=O)C1=C(C)N(Cc2ccccc2)C(=O)C(CC(=O)NCC2CCCCC2)C1 (centres undefined)	?	?	-22	nt	nt	nt
CC1CC(C)CN(S(=O)(=O)c2ccc(C(=O)N(C)Cc3ccccc3)cc2)C1 (centres undefined)	?	21µM*	18	6%	1%	-1%
CCOc1ccc(NC(=O)C2CCCN(S(=O)(=O)c3cccc4nonc34)C2)cc1 (centres undefined)	-7%	-11%	nt	nt	nt	nt
O=S(=O)(c1ccc(Br)c2nsnc12)N1CCOCC1	-19%	-19%	-54*	?	21µM*	2%
SMILES	DT40 TDP1 CPT	DT40 TDP1 no CPT	IL1B secr inh	SW480 rereplic	MCF10A rereplic	Chronic BCR inh
COc1ccc(C2CC(c3ccccc3)=NN2C(=O)COC(=O)c2nc3nccc(C)n3n2)cc1 (centres undefined)	0%	17%	-1	8%	-12%	4%
Cc1cccc(N=N/C(=C\O)C(=O)c2ccc(Br)cc2)c1	8.2µM*	?	-85*	?	?	?
CCN(CC)c1ccc(NC(=O)CSc2ccsc2[N+](=O)[O-])c(C)c1	?	18µM*	-4	-3%	3%	9%
CC(C)(C)OC(=O)N1CCC(c2c(C(=O)N3CCN(C(=O)c4ccco4)CC3)cnn2-c2ccccc2)CC1	-14%	-8%	nt	nt	nt	nt
C=C(C)Cn1c(=O)c2c(nc3n2CCN3c2cc(C)cc(C)c2)n(C)c1=O	-24%	23µM*	nt	nt	nt	nt
OC(c1cccc(Cl)c1)c1nc(-c2cnc3ccccc3c2)cs1 (centres undefined)	26µM*	13µM*	-6	nt	nt	nt
CN(C)S(=O)(=O)c1ccc(NC(=O)COc2cccc3c2OC(C)(C)C3)cc1	21µM*	?	-9	-1%	11%	3%
COc1ccc(CCNC(=O)Cc2c(C)c3cc4c(C)coc4cc3oc2=O)cc1OC	8%	-2%	nt	nt	nt	nt
CCCn1c(=O)c(C(=O)Nc2ccccc2N)c(O)c2ccccc21	26µM*	?	22	nt	nt	nt
CSc1ccc(Cl)c(C(=O)NCCOc2cc(C(C)C)ccc2C)c1	29µM*	26µM*	?	-6%	-1%	3%
COCCCNC(=S)N1CCCN(c2nc3cc(C)ccc3cc2C#N)CC1	?	?	-16	?	?	-1%
O=C(O)CNc1ccc(S(=O)(=O)C(F)(F)F)cc1[N+](=O)[O-]	-3%	-2%	44	-17%	1%	0%
CCCCCNC(=O)C(c1ccnc2ccccc12)n1c(=O)c(-c2cc3ccccc3[nH]2)nc2ccccc21 (centres undefined)	?	?	-12	nt	nt	nt
Cc1cccc(NC(=O)Cn2c(=O)n3nc(CCn4nc(C)cc4C)nc3c3ccccc32)c1	18µM*	13µM*	6	-3%	-20%	?
CCCNC(=O)Cn1nc(-c2ccc(C)c(C)c2)c2cnc3ccc(F)cc3c21	?	-21%	nt	nt	nt	nt
COc1ccc(CNC(=O)CSc2nc3[nH]ncc3c(=O)n2-c2ccccc2Br)cc1	nt	nt	nt	nt	nt	1%
CCN(c1ccc(C)c(C)c1)S(=O)(=O)c1ccc2c(c1)CCN2C(=O)CCC(=O)O	?	-3%	24	?	21µM*	3%
N#Cc1cccnc1N1CCN(C(=O)c2cccc3c2C(=O)c2ccc(-c4ccc(Cl)c(C(F)(F)F)c4)cc2S3(=O)=O)CC1	?	-23%	11	1%	-2%	0%
